# Mtb bLac sens – beta-lactam sensitization of Mtb H37Rv. M. tuberculosis H37Rv growth with meropenem, percent inhibition. inhibition, % at 25 µM. hit rate 0.27% among 330,000; call rule not given here;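 also: growth measured after seven days incubation then overnight dye step; 0% = bacteria only wells and 100% = bacteria with antibiotic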
# RecA intein inh – Mtb RecA intein splicing inhibition; inhibition, % (test concentration not listed); cell-free RecA intein splicing, fluorescence; hit rate 0.75% among 290,000; AID 2221; in the data active = inhibition above about 30%; inconclusive = no clear call, values can overlap the other calls;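 also: 0% = vehicle wells and 100% = reference inhibitor control wells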
# Target sequence (P9WHJ3 whole entry, looked up): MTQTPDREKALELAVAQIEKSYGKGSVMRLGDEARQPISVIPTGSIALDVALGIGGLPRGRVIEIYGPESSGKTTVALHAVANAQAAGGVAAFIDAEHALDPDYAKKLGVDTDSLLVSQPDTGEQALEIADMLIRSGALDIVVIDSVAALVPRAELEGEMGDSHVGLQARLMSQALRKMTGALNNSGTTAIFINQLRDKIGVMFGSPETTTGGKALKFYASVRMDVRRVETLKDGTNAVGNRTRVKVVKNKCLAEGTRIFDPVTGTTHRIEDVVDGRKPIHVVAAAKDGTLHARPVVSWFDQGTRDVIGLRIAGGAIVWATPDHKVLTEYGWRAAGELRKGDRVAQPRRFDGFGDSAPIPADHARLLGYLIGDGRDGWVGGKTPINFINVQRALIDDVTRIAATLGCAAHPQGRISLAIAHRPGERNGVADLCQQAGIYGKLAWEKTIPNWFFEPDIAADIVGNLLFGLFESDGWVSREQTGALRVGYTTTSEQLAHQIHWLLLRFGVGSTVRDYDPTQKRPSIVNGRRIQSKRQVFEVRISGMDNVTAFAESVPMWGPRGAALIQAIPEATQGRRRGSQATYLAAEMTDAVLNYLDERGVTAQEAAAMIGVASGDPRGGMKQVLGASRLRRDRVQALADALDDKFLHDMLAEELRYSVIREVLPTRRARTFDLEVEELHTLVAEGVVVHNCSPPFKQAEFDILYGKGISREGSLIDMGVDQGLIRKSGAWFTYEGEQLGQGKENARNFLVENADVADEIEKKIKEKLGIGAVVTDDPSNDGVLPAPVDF
# CCHF vOTU inh-1 – CCHFV vOTU protease inhibition; hit rate 0.55% among 370,000; inhibition, % at 11.5 µM; Pep-AMC fluorescence; AID 651958; also: 0% = vehicle wells with enzyme and 100% = no enzyme wells
# Mtb hypoxia inh – Mtb hypoxia fluorescent reporter inhibition; M. tuberculosis hypoxia-regulated fluorescent reporter, fluorescence; fluorescence inhibition, % (test concentration not listed); hit rate 0.1% among 300,000; in the data active = fluorescence inhibition mostly above about 23%, no sharp cut-off; inactive = mostly below about 17%
# PfHsp40 rescue – restores yeast growth despite PfHsp40 toxicity; growth rescue, % at 12.5 µM; S. cerevisiae expressing PfHsp40, growth rescue, ATP luminescence; hit rate 0.68% among 340,000; AID 504582; in the data active = growth rescue above about 28%, passing the limit was not always enough; inconclusive = no clear call, values can overlap the other calls;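 also: yeast W303a lacking pdr1 and pdr3 grown in galactose medium; growth measured after three days at 30 °C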
# CCHF vOTU inh-2 – CCHFV vOTU protease inhibition, confirmation; shares compounds with CCHF vOTU inh-1; inhibition, % at 11.5 µM; hit rate 17% among 1,900; Recombinant CCHFV vOTU, Pep-AMC fluorescence
# * marks the source's active call; other numbers are inactive results; ? = inconclusive; / = no result given. An excerpt weighted towards active compounds, which were near 1.7% of everything screened. Rule as the data show it, unless noted: active = inhibition above about 30%; inactive = the rest.
SMILES,Mtb bLac sens,RecA intein inh,CCHF vOTU inh-1,Mtb hypoxia inh,PfHsp40 rescue,CCHF vOTU inh-2
O=C(O)c1ccccc1C(=O)Nc1ccc(-n2nc(C(F)(F)F)cc2C(F)(F)F)cc1,32.8,-2.4,-1.5,10.0,/,/
COC(=O)C1=C(c2c(C)noc2C)CC2CCC1N2C(=O)NCCCOC(C)C (stereo unspecified),/,/,/,-1.7,/,/
COc1ccc(N(C)S(=O)(=O)c2cccc(C(=O)Nc3nc(C)c(C(C)=O)s3)c2)cc1,-3.8,/,35.2*,2.2,1.1,-0.1
C[n+]1c(-c2ccccc2)cc2c(=Cc3ccccc3)c3ccccc3n21,/,/,82.8*,/,169.7*,78.1*
CC(C)C(N)c1csc(Nc2ccc(C(=O)c3ccccc3)cc2)n1 (stereo unspecified),/,/,36.9*,/,/,-11.9
CCN1C(=O)C2C(C1=O)C(c1ccc(Br)cc1)N1C(=O)c3ccccc3NC(=O)C21 (stereo unspecified),/,/,/,4.5,/,/
COc1cc2c(cc1NC(=O)Nc1ccc(C)cc1)oc1ccccc12,1.6,0.9,4.6,9.6,22.8,/
Cc1nc2c(nc1C)C(=O)c1ccccc1C2=O,/,/,31.7*,/,-1.9,21.1
CN1C(=O)C2(OCC(COc3ccc(Cl)cc3)O2)c2ccccc21 (stereo unspecified),23.6,7.0,-7.3,3.8,-0.5,/
CN(C)c1ccc(N/C=C/C(=O)C(C)(C)C)cc1,12.2,4.0,58.9*,7.2,0.8,10.9
CN(C)N1C(N)=C(C#N)C(c2ccc(F)cc2)C2=C1CC(C)(C)CC2=O (stereo unspecified),-2.6,-2.0,30.3*,2.4,0.4,-19.1
O=C(NC1CCCC1)c1ccc(CS(=O)Cc2ccccc2Cl)o1 (stereo unspecified),-0.4,0.1,34.4*,2.1,0.7,-19.1
COc1ccc(CC2CN3C(=NCC3Cc3ccccc3)N2CCNC(=O)CCC2CCCCC2)cc1 (stereo unspecified),/,/,/,-12.2,/,/
O=[N+]([O-])c1ccc2c(c1)ncn2-c1ccccc1,-5.4,0.8,2.1,5.8,-0.8,/
Cc1cc2cc(NC(=O)c3ccco3)ccc2[nH]1,0.5,5.4,32.7*,14.8,0.2,-10.9
CCN1CC2C3C(=O)N(C)C(=O)C3[C@](CC)(C1=O)N2C(=O)c1ccc(C(C)(C)C)cc1 (stereo partly specified),/,/,/,6.1,/,/
CC(NS(=O)(=O)c1c(N)n(C)c(=O)n(C)c1=O)c1ccccc1 (stereo unspecified),-10.3,0.9,30.4*,5.0,-0.6,-15.4
Nc1ccc2ccccc2c1[N+](=O)[O-],/,/,5.6,5.7,0.5,/
NC(=S)N=Nc1c(O)cc(O)c2[nH]c(=O)ccc12,/,/,86.7*,/,0.4,89.7*
Cc1c(C)n(Cc2ccc(-c3ccccc3C(=O)O)cc2)c2ccc(C(=O)N[C@@H](C)c3ccc(Br)cc3)cc12,/,/,32.8*,/,/,3.1
CC(=NNc1cccc2cccnc12)c1ccccc1O,/,/,/,-8.3,/,/
CCC1(CC)C(=O)C2=C3C(CC(C(=O)OC)CC(C(=O)OC)C31)C1C(=O)N(c3ccccc3)C(=O)C1C2C (stereo unspecified),/,/,/,8.2,/,/
CN(C)c1ccc(C=NN(Cc2ccccc2)c2ccccc2)cc1,/,/,/,14.3,/,/
O=C1C(N2CCOCC2)=C(n2nnc3ccccc32)C(=O)c2ccccc21,9.2,26.3,103.7*,/,-0.3,97.8*
Oc1ccc(NCc2ccccc2OCc2ccccc2)cc1,3.6,14.1,51.4*,1.3,2.2,16.9
SMILES,Mtb bLac sens,RecA intein inh,CCHF vOTU inh-1,Mtb hypoxia inh,PfHsp40 rescue,CCHF vOTU inh-2
COc1ccc(C=NOCC(=O)N(Cc2ccccc2)c2ccccc2C(=O)O)cc1,/,/,/,3.2,/,/
COc1ccccc1NS(=O)(=O)c1cccc(-n2c(O)c(C=Nc3ccccc3C(=O)O)c3ccccc3c2=O)c1,-4.5,18.9,38.2*,10.9,1.9,37.5*
Cc1ccc(S(=O)(=O)NC(=O)c2ccc(F)cc2)c(C)c1,-4.2,-1.5,3.0,9.6,1.4,/
CCc1nnc(N/N=C/c2ccccc2F)n1N,17.0,-1.4,77.3*,/,0.3,-4.3
COC(=O)c1cn(-c2ccccc2)nc1-c1ccncc1,-1.5,-4.8,5.8,/,-1.0,/
CCOC(=O)CSc1nc2c(sc(=S)n2-c2ccc(CC)cc2)c(=O)[nH]1,2.8,-1.4,35.3*,1.4,0.6,22.7
COc1ccc(S(N)(=O)=O)cc1C(=O)OCC(=O)N1CCCC(C)C1 (stereo unspecified),-5.3,/,29.8*,11.2,0.4,-16.5
OC(c1ccccc1)(c1ccccc1)C1CCN(CCCOc2ccc(OC(F)(F)F)cc2)CC1,/,/,30.7*,/,/,-0.6
CSc1ccc(C=NNC(=O)CN2CCN(Cc3ccc(Cl)cc3)CC2)cc1,/,/,/,2.8,/,/
COc1cccc(C=NNC(=O)CCn2nnc3ccccc32)c1,/,/,/,3.9,/,/
Cc1cc(C)c(Nc2cc(S(=O)(=O)O)c(N)c3c2C(=O)c2ccccc2C3=O)c(C)c1,18.0,/,46.8*,17.2,70.6*,4.2
Cc1ccc(C=NNC(=O)c2ccc(N(C)S(=O)(=O)c3ccccc3)cc2)cc1,/,/,/,0.6,/,/
Cc1ccc(Cl)cc1C1=CC(=O)CC(c2ccc(F)cc2)C1 (stereo unspecified),/,/,/,-0.3,/,/
COc1ccc2nc(N3C(=O)C(O)=C(C(=O)c4ccco4)C3c3ccc(OC)c(OC)c3)sc2c1 (stereo unspecified),/,/,33.5*,/,/,2.2
CN(CC(=O)Nc1ccc(F)cc1)C(=O)COC(=O)c1ccccc1,-10.9,0.1,29.9*,-1.8,-3.1,-2.1
O=C(CSc1nnc(-c2ccccc2Br)o1)Nc1nncs1,-9.0,3.7,30.4*,-5.8,-1.1,-22.3
CN(C)c1ccc(N/C=C/C(=O)c2ccccc2)cc1,19.2,-0.4,60.5*,6.9,-0.6,-4.1
O=C(CNC(=O)c1cccc(Br)c1)NN=Cc1cc(Br)cc(Br)c1O,/,/,/,5.9,/,/
O=C1NC(=Cc2cccn2-c2ccccc2)C(=O)N1Cc1ccccc1F,/,/,/,-2.4,/,/

# Compound activity as filed in PubChem BioAssay.
